Reference: PubChem BioAssay (EPA / NIEHS)
Activity calls are given as the source filed them. Rule for the calls: active = hit-call score of the fitted dose curve at least 0.9, where 1 is the maximum; inactive = score below 0.9.

Assay: ATG_TGFb_CIS: Attagene CIS-FACTORIAL HepG2 Assay for human Transforming Growth Factor (TGF) (AID 2282967)
Details: HepG2 Attagene CIS TGFb reporter, mRNA transcription; actives raise or lower the signal
Procedure: ATG_CIS is a cell-based, multiplexed-readout assay that uses HepG2, a human liver cell line, with measurements taken at 24 hours after chemical dosing in a 24-well plate.ATG_TGFb_CIS is one of 52 assay component(s) measured or calculated from the ATG_CIS assay. It is designed to make measurements of mRNA induction, a form of inducible reporter, as detected with fluorescence intensity signals by Reverse transcription polymerase chain reaction (RT-PCR) and Capillary electrophoresis technology.Data from the assay component ATG_TGFb_CIS was analyzed into 1 assay endpoint. This assay endpoint, ATG_TGFb_CIS, was analyzed with bidirectional fitting relative to DMSO as the negative control and baseline of activity. Using a type of inducible reporter, measures of mRNA for gain or loss-of-signal activity can be used to understand the reporter gene at the transcription factor-level as they relate to the gene TGFB1. Furthermore, this assay endpoint can be referred to as a primary readout, because this assay has produced multiple assay endpoints where this one serves a reporter gene function. To generalize the intended target to other relatable targets, this assay endpoint is annotated to the growth factor intended target family, where the subfamily is transforming growth factor beta.
Human liver HepG2 cells are transiently transfected with multiple reporter transcription units (MRTUs) in 6-well plates using FuGene 6 reagent (Roche; 3 ml FuGene/1 mg DNA). The MRTU constructs are regulated by a cis-regulating element (promoter). […] A major difference between the CIS and TRANS system is that in CIS activities of endogenous TFs are measured, whereas the TRANS assay evaluates changes in activities of exogenous, chimeric NR-Gal4 proteins. […] At the end of 24 hour incubation, total RNA was isolated using TriZol reagent (Invitrogen). The isolated RNA is then reverse-transcribed using oligo(dT) primer and Mo-MLV reverse transcriptase (Invitrogen) with DNAse I (Ambion) treatment for 30 min. The one-tenth of the produced cDNA was amplified by PCR using Taq DNA polymerase (Invitrogen) and two reporter sequence-specific primers. The PCR products were fluorescently labeled by primer extension with 6-arboxyfluorescein (6-FAM) 5'-labeled reporter sequence-specific primer (2 min at 95 C, 20 s at 68 C and 10 min at 72 C) and these products were digested with 5U of HpaI (New England Biolabs) for 2h at 37 C. The fragments were purified using Qiaquick PCR columns (Qiagen), analyzed on an ABI 3130xL genetic analyzer (Applied Biosystems) with peak positions identified by using a set of X-rhodamine (ROX)-labeled MapMarker1000 molecular weight standards (BioVentures). The raw capillary electrophoresis data was processed using Attagraph software (Attagene).

Compound | outcome
Cc1ccccc1CCl | inactive
CCOC(=O)COc1ccc(Cl)cc1Cl | inactive
CC(=O)/C=C/c1ccccc1 | inactive
CN(C)N | inactive
CNC(=O)Oc1cc(C)c(SC)c(C)c1 | inactive
COc1ncc(F)c2nc(S(=O)(=O)Nc3c(F)cccc3F)nn12 | inactive
Oc1ccc(C2(c3ccc(O)cc3)c3ccccc3-c3ccccc32)cc1 | inactive
O=C=Nc1ccccc1 | inactive
[N-]=[N+]=CC(=O)OC[C@H](N)C(=O)O | inactive
O=C1C=CC(=O)C=C1 | inactive
CCCCCCC1CCOC1=O (stereo not given) | inactive
[Cl-].[Cl-].[Cl-].[Yb+3] | inactive
CCOP(=O)(OCC)Oc1ccc([N+](=O)[O-])cc1 | inactive
O=C(O)COc1ccccc1 | inactive
C=CC(=O)OCCO | inactive
CCCCOC(=O)CCC(=O)OCCCC | inactive
O=C(O)c1cc[c]([Hg][Cl])cc1 | inactive
C[N+](=O)[O-] | inactive
C=COCCCl | inactive
CCC(C)c1cc([N+](=O)[O-])cc([N+](=O)[O-])c1OC(=O)C=C(C)C (stereo not given) | inactive

Compound | outcome
O=C(O)CCl | inactive
CC1(C)CC(=O)CC(C)(C)N1[O] | inactive
N#Cc1cccc(C#N)c1 | inactive
O=[N+]([O-])O.O=[N+]([O-])O.[Cd] | inactive
Nc1ccc(-c2ccc(N)c(N)c2)cc1N | inactive
[CH3][Sn]([CH3])([Cl])[Cl] | inactive
CC(C)(Cl)Cl | inactive
CN1C[C@H](C(=O)N[C@]2(C)O[C@@]3(O)[C@@H]4CCCN4C(=O)[C@H](Cc4ccccc4)N3C2=O)C=C2c3cccc4[nH]cc(c34)C[C@H]21 | inactive
CN1C(=O)CCS(=O)(=O)C1c1ccc(Cl)cc1 (stereo not given) | inactive
CCC(=O)c1ccc(Cl)cc1 | inactive
CC(C)(C)C(=O)CCl | inactive
N#Cc1cc(I)c(O)c(I)c1 | inactive
COc1cc(OC)c(OC)cc1C=O | inactive
CCC(Br)(CC)C(=O)NC(N)=O | inactive
C=C(Cl)Cl | inactive
CCCC=NO | inactive
CCCCCc1cc(O)cc(O)c1 | inactive
Nc1ccc([N+](=O)[O-])cc1N | inactive
Nc1ccccc1 | inactive
COC(=O)c1ccccc1S(=O)(=O)NC(=O)Nc1nc(C)cc(C)n1 | inactive
